{"source": "PubChem BioAssay (NCATS)", "note": "A number with no mark means an inactive call. Calls follow the shape of the dose curve; as a rule, active = well fitted curve in the direction sought with a large enough effect; inconclusive = small, poorly fitted or top-dose-only effect, or another doubt; inactive = no such curve, though single readings can be large; an effect the other way counts as inactive or inconclusive. Records with an inconclusive call do not appear."}
{"assay": "MultiTox-Fluor Cytotoxicity Assay - LYMP1-002 - Dead Cells (AID 960);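 also: cells exposed to compound for 16 h at 37 °C; nearly all actives have a fitted effect of over 60% in size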", "details": "LYMP1-002 lymphoblastoid cells, dead-cell protease fluorescence; series mostly up to 46.1 µM; cytotoxicity (dead cells): at the top concentration", "in_short": "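LYMP1-002 cells 2500/well; 5 hr 37 C pre-incubation; compound 16 hr 37 C; MultiTox-Fluor reagent 60 min RT; dead-cell fluor Ex/Em 485/520. Norm. to DMSO (0%) vs 15 uM tetraoctylammonium bromide (100%); Hill AC50.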", "units": {"cytotoxicity (dead cells)": "%"}}
{"smiles": "Cc1ccc(C#N)cc1", "cytotoxicity (dead cells)": 24.9}
{"smiles": "CC(C)C=O", "cytotoxicity (dead cells)": 9.99}
{"smiles": "CN(C)c1cccc(O)c1", "cytotoxicity (dead cells)": 2.03}
{"smiles": "O=C(O)c1ccc(Cl)cc1Cl", "cytotoxicity (dead cells)": -10.5}
{"smiles": "CCCC(Cl)CCCC(Cl)CCC(Cl)CCC(Cl)CCC(Cl)CCCC(Cl)CCC", "note": "(stereo unspecified)", "cytotoxicity (dead cells)": 4.46}
{"smiles": "CNC(=O)c1ccccc1", "cytotoxicity (dead cells)": 21.1}
{"smiles": "ClCCl", "cytotoxicity (dead cells)": -1.71}
{"smiles": "CC(=O)Nc1ccc(C)cc1", "cytotoxicity (dead cells)": -12.5}
{"smiles": "CC(C)(c1cc(Br)c(OCC(Br)CBr)c(Br)c1)c1cc(Br)c(OCC(Br)CBr)c(Br)c1", "note": "(stereo unspecified)", "cytotoxicity (dead cells)": 3.54}
{"smiles": "CC(=O)Nc1ccc(N)cc1", "cytotoxicity (dead cells)": 20.2}
{"smiles": "Cc1ccccc1C(N)=O", "cytotoxicity (dead cells)": 22.3}
{"smiles": "CC(=O)C1(C)CC2=C(CCCC2(C)C)CC1C", "note": "(stereo unspecified)", "cytotoxicity (dead cells)": 9.59}
{"smiles": "CC(C=O)Cc1ccc(C(C)(C)C)cc1", "note": "(stereo unspecified)", "cytotoxicity (dead cells)": 11.6}
{"smiles": "CCCCN(CCO)CCCC", "cytotoxicity (dead cells)": 6.69}
{"smiles": "OCCO", "cytotoxicity (dead cells)": -2.39}
{"smiles": "CC(=O)OC(C)=O", "cytotoxicity (dead cells)": 18.1}
{"smiles": "NS(=O)(=O)O", "cytotoxicity (dead cells)": 6.46}
{"smiles": "CCOC(=O)C(C)C(C)=O", "note": "(stereo unspecified)", "cytotoxicity (dead cells)": 9.84}
{"smiles": "Cc1ccc(C)c([N+](=O)[O-])c1", "cytotoxicity (dead cells)": -6.44}
{"smiles": "C=C(C)C(=O)OCCCCCCCCCC", "cytotoxicity (dead cells)": 13.2}
{"smiles": "COC(=O)CCCC(=O)OC", "cytotoxicity (dead cells)": -0.0204}
{"smiles": "c1ccc(Nc2ccccc2)cc1", "cytotoxicity (dead cells)": -2.51}
{"smiles": "O=C(O)c1cc(Cl)cc(Cl)c1", "cytotoxicity (dead cells)": 11.6}
{"smiles": "CC/C=C1/OC(=O)c2ccccc21", "cytotoxicity (dead cells)": 6.2}
{"smiles": "Cc1ccco1", "cytotoxicity (dead cells)": 18.2}
{"smiles": "NCCCCCCN", "cytotoxicity (dead cells)": 5.15}
{"smiles": "BrC/C=C/CBr", "cytotoxicity (dead cells)": -9.95}
{"smiles": "CC(=C/C=C/C(C)=C/C=C/C=C(C)/C=C/C=C(C)/C=C/C(=O)O)/C=C/C(=O)O", "cytotoxicity (dead cells)": 5.66}
{"smiles": "CCOC(C)(C)C", "cytotoxicity (dead cells)": 9.08}
{"smiles": "O=C(O)c1cccc(Cl)c1Cl", "cytotoxicity (dead cells)": 10.2}
{"smiles": "COc1ccc(OC)cc1", "cytotoxicity (dead cells)": 10.8}
{"smiles": "Clc1cc(Cl)cc(Cl)c1", "cytotoxicity (dead cells)": 2.11}
{"smiles": "Cc1c(C(=O)O)cccc1[N+](=O)[O-]", "cytotoxicity (dead cells)": 19.2}
{"smiles": "CCCCCCCCCCCCC1CO1", "note": "(stereo unspecified)", "cytotoxicity (dead cells)": -13}
{"smiles": "COCCOC(=O)c1ccccc1C(=O)OCCOC", "cytotoxicity (dead cells)": 3.95}
{"smiles": "CCCCCCCCC", "cytotoxicity (dead cells)": -3.99}
{"assay": "MultiTox-Fluor Cytotoxicity Assay - LYMP1-003 - Dead Cells (AID 961);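 also: cells exposed to compound for 16 h at 37 °C; nearly all actives have a fitted effect of over 70% in size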", "details": "LYMP1-003 lymphoblastoid cells, dead-cell protease fluorescence; series mostly up to 92.2 µM; cytotoxicity (dead cells): at the top concentration", "in_short": "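Acute toxicity is scored as increased dead-cell protease activity in human lymphoblastoid LYMP1-003 cells after 16 h compound exposure in complete culture medium. Activity is normalized to DMSO basal and 15 uM tetraoctylammonium bromide as full response.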", "units": {"cytotoxicity (dead cells)": "%"}}
{"smiles": "O=CNc1ccccc1", "cytotoxicity (dead cells)": -24.2}
{"smiles": "Cc1ccc(C#N)cc1", "cytotoxicity (dead cells)": -11}
{"smiles": "CC(C)C=O", "cytotoxicity (dead cells)": -3.83}
{"smiles": "CCCCCCC=O", "cytotoxicity (dead cells)": -7.38}
{"smiles": "CN(C)c1cccc(O)c1", "cytotoxicity (dead cells)": 5.32}
{"smiles": "O=C(O)c1ccc(Cl)cc1Cl", "cytotoxicity (dead cells)": -0.214}
{"smiles": "CCCC(Cl)CCCC(Cl)CCC(Cl)CCC(Cl)CCC(Cl)CCCC(Cl)CCC", "note": "(stereo unspecified)", "cytotoxicity (dead cells)": -7.52}
{"smiles": "CNC(=O)c1ccccc1", "cytotoxicity (dead cells)": -16.2}
{"smiles": "ClCCl", "cytotoxicity (dead cells)": 2.04}
{"smiles": "CC(=O)Nc1ccc(C)cc1", "cytotoxicity (dead cells)": 14.8}
{"smiles": "CC(C)(c1cc(Br)c(OCC(Br)CBr)c(Br)c1)c1cc(Br)c(OCC(Br)CBr)c(Br)c1", "note": "(stereo unspecified)", "cytotoxicity (dead cells)": -6.23}
{"smiles": "CC(=O)Nc1ccc(N)cc1", "cytotoxicity (dead cells)": -13.3}
{"smiles": "Cc1ccccc1C(N)=O", "cytotoxicity (dead cells)": -17.9}
{"smiles": "CC(=O)C1(C)CC2=C(CCCC2(C)C)CC1C", "note": "(stereo unspecified)", "cytotoxicity (dead cells)": 2.5}
{"smiles": "CC(C=O)Cc1ccc(C(C)(C)C)cc1", "note": "(stereo unspecified)", "cytotoxicity (dead cells)": 3.38}
{"smiles": "CCCCN(CCO)CCCC", "cytotoxicity (dead cells)": -2.87}
{"smiles": "OCCO", "cytotoxicity (dead cells)": 2.82}
{"smiles": "CC(=O)OC(C)=O", "cytotoxicity (dead cells)": -13.8}
{"smiles": "NS(=O)(=O)O", "cytotoxicity (dead cells)": -1.62}
{"smiles": "CCOC(=O)C(C)C(C)=O", "note": "(stereo unspecified)", "cytotoxicity (dead cells)": -3.73}
{"smiles": "Cc1ccc(C)c([N+](=O)[O-])c1", "cytotoxicity (dead cells)": -0.639}
{"smiles": "C=C(C)C(=O)OCCCCCCCCCC", "cytotoxicity (dead cells)": -12.1}
{"smiles": "COC(=O)CCCC(=O)OC", "cytotoxicity (dead cells)": -11.7}
{"smiles": "c1ccc(Nc2ccccc2)cc1", "cytotoxicity (dead cells)": -5.94}
{"smiles": "O=C(O)c1cc(Cl)cc(Cl)c1", "cytotoxicity (dead cells)": -14.3}
{"smiles": "CC/C=C1/OC(=O)c2ccccc21", "cytotoxicity (dead cells)": -6.21}
{"smiles": "Cc1ccco1", "cytotoxicity (dead cells)": -4.19}
{"smiles": "NCCCCCCN", "cytotoxicity (dead cells)": -7.5}
{"smiles": "BrC/C=C/CBr", "cytotoxicity (dead cells)": -4.68}
{"smiles": "CC(=C/C=C/C(C)=C/C=C/C=C(C)/C=C/C=C(C)/C=C/C(=O)O)/C=C/C(=O)O", "cytotoxicity (dead cells)": -8.95}
{"smiles": "CCOC(C)(C)C", "cytotoxicity (dead cells)": -8.25}
{"smiles": "O=C(O)c1cccc(Cl)c1Cl", "cytotoxicity (dead cells)": -3.78}
{"smiles": "COc1ccc(OC)cc1", "cytotoxicity (dead cells)": -11.7}
{"smiles": "Clc1cc(Cl)cc(Cl)c1", "cytotoxicity (dead cells)": -5.68}
{"smiles": "Cc1c(C(=O)O)cccc1[N+](=O)[O-]", "cytotoxicity (dead cells)": -9.43}
{"smiles": "CCCCCCCCCCCCC1CO1", "note": "(stereo unspecified)", "cytotoxicity (dead cells)": -3.13}
{"smiles": "COCCOC(=O)c1ccccc1C(=O)OCCOC", "cytotoxicity (dead cells)": -3.18}
{"smiles": "CCCCCCCCC", "cytotoxicity (dead cells)": -7.36}
{"assay": "MultiTox-Fluor Cytotoxicity Assay - LYMP1-003 - Live Cells (AID 962);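 also: cells exposed to compound for 16 hours at 37 °C; 0% = DMSO only and full loss = 92 µM tetraoctylammonium bromide; cytotoxic hits lower the live-cell protease signal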", "details": "LYMP1-003 lymphoblastoid cells, MultiTox-Fluor live-cell protease fluorescence; series mostly up to 92.2 µM; activity change, negative = fewer live cells: at the top concentration", "in_short": "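qHTS, 1536-well; 2500 cells/well LYMP1-003; 5 hr 37 C settle; cpd 16 hr 37 C; MultiTox-Fluor reagent 60 min RT; live-cell protease fluor. 405/510; Hill-fit AC50; tetraoctylammonium bromide pos. ctrl.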", "units": {"activity change, negative = fewer live cells": "%"}}
{"smiles": "O=CNc1ccccc1", "activity change, negative = fewer live cells": -4.35}
{"smiles": "Cc1ccc(C#N)cc1", "activity change, negative = fewer live cells": -3.86}
{"smiles": "CC(C)C=O", "activity change, negative = fewer live cells": -4.45}
{"smiles": "CCCCCCC=O", "activity change, negative = fewer live cells": -2.72}
{"smiles": "CN(C)c1cccc(O)c1", "activity change, negative = fewer live cells": 1.26}
{"smiles": "O=C(O)c1ccc(Cl)cc1Cl", "activity change, negative = fewer live cells": -2.74}
{"smiles": "CCCC(Cl)CCCC(Cl)CCC(Cl)CCC(Cl)CCC(Cl)CCCC(Cl)CCC", "note": "(stereo unspecified)", "activity change, negative = fewer live cells": 3.45}
{"smiles": "CNC(=O)c1ccccc1", "activity change, negative = fewer live cells": -6.66}
{"smiles": "ClCCl", "activity change, negative = fewer live cells": -2.18}
{"smiles": "CC(=O)Nc1ccc(C)cc1", "activity change, negative = fewer live cells": -3.71}
{"smiles": "CC(C)(c1cc(Br)c(OCC(Br)CBr)c(Br)c1)c1cc(Br)c(OCC(Br)CBr)c(Br)c1", "note": "(stereo unspecified)", "activity change, negative = fewer live cells": 1.86}
{"smiles": "CC(=O)Nc1ccc(N)cc1", "activity change, negative = fewer live cells": -3.12}
{"smiles": "Cc1ccccc1C(N)=O", "activity change, negative = fewer live cells": -0.0994}
{"smiles": "CC(=O)C1(C)CC2=C(CCCC2(C)C)CC1C", "note": "(stereo unspecified)", "activity change, negative = fewer live cells": -2.57}
{"smiles": "CC(C=O)Cc1ccc(C(C)(C)C)cc1", "note": "(stereo unspecified)", "activity change, negative = fewer live cells": -2.73}
{"smiles": "CCCCN(CCO)CCCC", "activity change, negative = fewer live cells": -4.9}
{"smiles": "CC(O)CC(C)O", "note": "(stereo unspecified)", "activity change, negative = fewer live cells": -5.86}
{"smiles": "OCCO", "activity change, negative = fewer live cells": -1.85}
{"smiles": "CCOC(=O)C(C)C(C)=O", "note": "(stereo unspecified)", "activity change, negative = fewer live cells": -6.84}
{"smiles": "Cc1ccc(C)c([N+](=O)[O-])c1", "activity change, negative = fewer live cells": -0.581}
{"smiles": "C=C(C)C(=O)OCCCCCCCCCC", "activity change, negative = fewer live cells": -9.01}
{"smiles": "COC(=O)CCCC(=O)OC", "activity change, negative = fewer live cells": -5.81}
{"smiles": "c1ccc(Nc2ccccc2)cc1", "activity change, negative = fewer live cells": -1.58}
{"smiles": "O=C(O)c1cc(Cl)cc(Cl)c1", "activity change, negative = fewer live cells": -6.14}
{"smiles": "CC/C=C1/OC(=O)c2ccccc21", "activity change, negative = fewer live cells": -3.13}
{"smiles": "Cc1ccco1", "activity change, negative = fewer live cells": -0.433}
{"smiles": "NCCCCCCN", "activity change, negative = fewer live cells": -2.12}
{"smiles": "BrC/C=C/CBr", "activity change, negative = fewer live cells": -1.9}
{"smiles": "CC(=C/C=C/C(C)=C/C=C/C=C(C)/C=C/C=C(C)/C=C/C(=O)O)/C=C/C(=O)O", "activity change, negative = fewer live cells": -9.75}
{"smiles": "CCOC(C)(C)C", "activity change, negative = fewer live cells": -7.63}
{"smiles": "O=C(O)c1cccc(Cl)c1Cl", "activity change, negative = fewer live cells": -1.36}
{"smiles": "COc1ccc(OC)cc1", "activity change, negative = fewer live cells": -3.81}
{"smiles": "Clc1cc(Cl)cc(Cl)c1", "activity change, negative = fewer live cells": -2.37}
{"smiles": "Cc1c(C(=O)O)cccc1[N+](=O)[O-]", "activity change, negative = fewer live cells": 0.269}
{"smiles": "CCCCCCCCCCCCC1CO1", "note": "(stereo unspecified)", "activity change, negative = fewer live cells": -2.36}
{"smiles": "COCCOC(=O)c1ccccc1C(=O)OCCOC", "activity change, negative = fewer live cells": -4.06}
{"smiles": "CCCCCCCCC", "activity change, negative = fewer live cells": -4.83}
